Assay outcomes deposited in PubChem BioAssay by Broad Institute.
Statin myotox sup – suppression of simvastatin myotoxicity. C2C12 myotubes + simvastatin, ATP luminescence, 48 h; scaled: DMSO 0, geranylgeraniol control 100. AID 602340. 330,000 compounds, 0.78% hits. rescue of ATP level, % at 7.49 µM;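 active means mean ATP rescue above about 67%, or every replicate alone reaching that limit, limit read from the data, passing the limit was not always enough; inconclusive means no clear call, values can overlap the other calls; inactive means mean under the limit and some replicate under it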;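 further: myotubes were challenged with 10 µM simvastatin during compound exposure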
ARNT TACC3 PPI – disruptors of human ARNT/TACC3 interaction; AID 623870; inhibition, % at 9.99 µM; 390,000 compounds, 0.66% hits; AlphaScreen His-ARNT PAS-B/GST-TACC3 binding, luminescence; TACC3 fragment carries E629A point mutation; Q9Y6A5;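 active means mean inhibition of replicates at least 50% and at least half of replicates each reaching 50%; inconclusive means half or more replicates reach 50% but mean below 50%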
CFTR F508del cor – correctors of CFTR F508del function in bronchial epithelial cells; CFBE cells, YFP halide quenching; stimulated with forskolin plus potentiator P3; % fluorescence drop versus neutral controls; activity (quench increase), % at 7.58 µM; 350,000 compounds, 0.36% hits; AID 720511;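 active means mean added fluorescence quench of at least 8% versus neutral control, with both replicates also reaching 8%; inconclusive means only one of the mean or replicate conditions met; inactive means mean below 8% and not both replicates reaching 8%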;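 further: cells transiently co-express mutant CFTR-F508del with the halide-sensitive YFP; corrector assay measuring rescue of mutant channel to the surface after 24 h compound exposure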
PglD inh – PglD (C. jejuni) enzyme inhibition; purified PglD enzyme, DTNB colorimetric CoA detection; inhibition, % at 12.5 µM; 360,000 compounds, 0.098% hits; AID 602405; in the data active means inhibition above about 16%, passing the limit was not always enough; inconclusive means no clear call, values can overlap the other calls
Large screens that a line does not name were inactive. An excerpt weighted towards active compounds, which were near 1.4% of everything screened.

CCOC(=O)c1[nH]c(C)c(C(=O)NCC2CCCO2)c1C (configuration not stated)	Statin myotox sup 74.7 (no result: CFTR F508del cor)
C[C@H]1CN([C@@H](C)CO)S(=O)(=O)c2ccc(C3=CCCCC3)cc2O[C@@H]1CN(C)Cc1ccncc1	none
Cc1ccc(S(=O)(=O)Nc2ccc3c(c2)CC(=O)N([C@@H](C)CO)C[C@@H](C)[C@H](CN(C)Cc2ccc(C(F)(F)F)cc2)O3)cc1	Statin myotox sup 68.7 (no result: ARNT TACC3 PPI, PglD inh)
CO[C@H]1CN(C)C(=O)c2ccc(NS(C)(=O)=O)cc2OC[C@H](C)N(Cc2cccnc2)C[C@@H]1C	none
C[C@H]1CN([C@@H](C)CO)C(=O)Cc2cc(NC(=O)NC3CCCCC3)ccc2O[C@@H]1CN(C)Cc1ccc(C(F)(F)F)cc1	none
O=C(NCCCn1ccnc1)C(=O)NCC1OCCN1S(=O)(=O)c1ccc2c(c1)OCCO2 (configuration not stated)	ARNT TACC3 PPI 64.1 (no result: Statin myotox sup, PglD inh)
N/C(=N\OC(=O)c1cccc(Br)c1)c1ccccn1	none
CCc1c(C)sc(NC(=O)c2ccco2)c1C(=O)N1CCCCC1	Statin myotox sup 116 (no result: ARNT TACC3 PPI, CFTR F508del cor)
CCn1cc(/C=C/c2cc[n+](C)cc2)c2ccccc21	none
Cc1noc(N)c1C(=O)Nc1ccc(F)c(Cl)c1	Statin myotox sup 130 (no result: ARNT TACC3 PPI, CFTR F508del cor)
O=C(CCS(=O)(=O)c1ccccc1)Nc1ncc([N+](=O)[O-])s1	Statin myotox sup 75 (no result: ARNT TACC3 PPI)
C[C@H](CO)N1C[C@H](C)[C@H](CN(C)S(=O)(=O)c2cccs2)Oc2c(NS(=O)(=O)c3ccc(F)cc3)cccc2C1=O	none
COc1cc(OC)cc(-c2ncc3ccccn23)c1	none (no result: CFTR F508del cor)
CCCC(=O)N1CC2(C1)CN(C(=O)CC1CC1)[C@H](CO)c1c2c2ccc(OC)cc2n1C	none (no result: Statin myotox sup, ARNT TACC3 PPI, PglD inh)
CC(=O)NC(c1ccc(Cl)cc1)c1ccc2cccnc2c1O (configuration not stated)	CFTR F508del cor 12
CC(C)NC(=O)Nc1cccc2c1O[C@@H](CN(C)C(=O)Nc1ccc(F)cc1)[C@@H](C)CN([C@@H](C)CO)C2=O	none
COc1ccc(S(=O)(=O)Nc2ccc3c(c2)C(=O)N([C@H](C)CO)C[C@H](C)[C@H](CN(C)S(=O)(=O)c2ccc(F)cc2)OCCCC[C@@H](C)O3)cc1	Statin myotox sup inconclusive
Cc1cc(NC(=O)CSc2nnc(CNC(=O)c3cccc(C(F)(F)F)c3)o2)no1	ARNT TACC3 PPI 46
CN1c2ccc(-c3cccc(F)c3)cc2[C@H]2[C@H](CCN2C(=O)c2ccc3c(c2)OCO3)[C@@H]1CO	none
CCCC(=O)NC(NC(=S)Nc1ccc(S(N)(=O)=O)cc1)C(Cl)(Cl)Cl (configuration not stated)	ARNT TACC3 PPI 28.5 (no result: Statin myotox sup, CFTR F508del cor, PglD inh)
COc1ccc(C(=O)NCc2cccnc2)cc1Br	none (no result: CFTR F508del cor)
COc1ccc(C#Cc2c(-c3ccc(OC)cc3)oc3ccc(-c4ccc(OC)cc4)cc23)cc1	none (no result: ARNT TACC3 PPI)
O=C(O)/C=C/C(=O)Nc1ccc(O)cc1	ARNT TACC3 PPI 54
Cc1ccc(C2=NN(C(=S)Nc3ccccc3)C(c3ccco3)C2)cc1 (configuration not stated)	none (no result: CFTR F508del cor)
O=C(c1ccc([N+](=O)[O-])o1)N1CCN(c2nc3c(Cl)cccc3s2)CC1	Statin myotox sup inconclusive (no result: PglD inh)
O=C(OCC(=O)N1CCOCC1)c1ccccc1SCC(=O)N1CCCC1	Statin myotox sup 118.4 (no result: CFTR F508del cor)
COCC(=O)N1CC(=O)N2[C@H](CO)[C@H](c3ccc(-c4ccccc4F)cc3)[C@@H]2C1	none (no result: Statin myotox sup, ARNT TACC3 PPI, PglD inh)
N#Cc1c(/N=C/c2cc(Br)cs2)sc2c1CCC2	Statin myotox sup 68 (no result: CFTR F508del cor)
N#CCSc1nc2cc(C(=O)N3CCCC3)ccc2c(=O)n1Cc1ccccc1	none (no result: CFTR F508del cor)
CC1(C)CCC(=O)N2CC[C@H]3c4cc5ccccc5nc4C[C@@H]1[C@H]32	Statin myotox sup 99.1
COc1ccc(S(=O)(=O)Nc2cc(SCC(=O)O)c(O)c3ccccc23)cc1	Statin myotox sup inconclusive, ARNT TACC3 PPI 61
CCC(=O)Nc1ccc(NC(=S)NC(=O)/C=C/c2ccco2)cc1	none
C[C@H]1CN([C@@H](C)CO)C(=O)Cc2cc(NC(=O)Nc3ccc(C(F)(F)F)cc3)ccc2O[C@@H]1CN(C)S(=O)(=O)c1cccs1	none
Cc1ccc(C(=O)Nc2cccc(C(F)(F)F)c2)cc1NC(=O)c1nccn1C	none
COc1ccccc1CNC(=O)C[C@H]1CC[C@H]2[C@@H](COC[C@@H](O)CN2C(=O)Nc2ccc(F)cc2)O1	none
CCS(=O)(=O)c1ncc(Cl)c(C(=O)Nc2ccccc2OC)n1	Statin myotox sup 144
COc1ccc(/C=C2\SC(=O)N(CCNC(=O)C3=COCCO3)C2=O)cc1	CFTR F508del cor 8.0
C/C=C/c1ccc([C@@H]2[C@H](CO)N(CC3CC3)[C@H]2CNC(=O)c2ccccc2)cc1	CFTR F508del cor 10.5
